HEK293 cAMP cs: qHTS Assay for Agonists of the Thyroid Stimulating Hormone Receptor: Activators of Intracellular cAMP Concentrations in Parental HEK 293; parental HEK293 CNG cAMP sensor, membrane potential fluorescence; Potency, µM (highest dose often 57.1 µM), without a hit: at the top dose activation, most hits filed as activators; hit rate 2.5% among 73,000; note: % of control where 0% means no effect; nearly all actives have a fitted effect of over 55% in size
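Parental HEK 293 cells stably expressing a modified CNG channel (no TSHR) report cAMP rise as membrane depolarization. Membrane potential dye with 100 uM RO 20-1724 was loaded for 60 min at room temperature, then compound added for 30 min; fluorescence read at 590 nm.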
TSHR ag: qHTS Assay for Agonists of the Thyroid Stimulating Hormone Receptor; Thyrotropin receptor (Homo sapiens), P16473; Potency, µM (highest dose often 57.1 µM), without a hit: top-dose activation, most hits filed as activators; hit rate 0.48% among 73,000; HEK293-CNG-TSHR cells (CNG channel as cAMP sensor), membrane potential dye, cAMP; AID 926, 2007; active = well fitted activation curve with a large enough effect in the main read-out, with a control signal flat, not every such curve was filed as active; inconclusive = small, poorly fitted or top-dose-only effect, or a change in a side signal; inactive = no such curve, though single readings can be large or run the other way; % of control where 0% means no effect;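 note: the control signal comes from parental cells without the receptor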
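HEK 293 cells stably expressing TSHR and a modified CNG channel, with CNG-only parental cells as counterscreen, were preloaded 60 min at room temperature with membrane potential dye containing 100 uM RO 20-1724. Compound exposure was 30 min, and depolarization was read as fluorescence at 590 nm.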
Caspase-7 inhib: qHTS Assay for Allosteric/Competitive Inhibitors of Caspase-7; P55210; Potency, µM (titrated, usually from 57.5 µM), for the others: top-dose activity change, negative = inhibition, hits mostly inhibitors; hit rate 0.02% among 75,000; recombinant caspase-7, Ac-DEVD-AFC fluorescence rate; active = well fitted inhibition curve with a large enough effect in the main read-out, with a control signal flat, not every such curve was filed as active; inconclusive = small, poorly fitted or top-dose-only effect, or a change in a side signal; note: % of control where 0% means no effect
Target sequence (P55210 24-198 limits assumed): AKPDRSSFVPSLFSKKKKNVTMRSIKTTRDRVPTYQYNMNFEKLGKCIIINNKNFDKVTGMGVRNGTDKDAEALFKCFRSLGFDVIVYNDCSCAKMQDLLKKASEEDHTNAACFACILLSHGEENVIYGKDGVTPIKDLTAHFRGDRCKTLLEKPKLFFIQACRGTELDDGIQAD
Target sequence (P55210 207-303 limits assumed): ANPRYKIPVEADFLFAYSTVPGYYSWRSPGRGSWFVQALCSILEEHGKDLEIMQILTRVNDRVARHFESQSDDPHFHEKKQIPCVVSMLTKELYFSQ
GBA mod: Glucocerebrosidase. Lysosomal acid glucosylceramidase (Homo sapiens), P04062. purified enzyme, resorufin glucoside fluorescence (screen aimed at inhibitors), 20 min. Potency, µM. hit rate 1.1% among 48,000. AID 360, 2006; in the data active = potency below about 15 µM; inconclusive = mostly about 16 µM to 33 µM;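 note: the screen sought inhibitors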
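Wild-type enzyme at 0.2 nM final in 50mM citric acid/KH2PO4, 10mM sodium taurocholate, 0.01% tween-20, pH 5.9, with resorufin beta-D-glucopyranoside at 30 uM final. Compounds titrated, 20 min at RT, red fluorescence read; AC50 from titration.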
ERK AVP block: qHTS Assay for Inhibitors of the ERK Signaling Pathway using a Homogeneous Screening Assay. HEK293-V1b, vasopressin-stimulated pERK AlphaScreen. Potency, µM (highest dose often 57.5 µM), for inactives: at the highest dose activity, negative = inhibition, most hits filed as inhibitors. hit rate 0.99% among 72,000. AID 995, 2007; note: % is set by controls: 0 for no effect and ±100 for the full control effect; nearly all actives have a fitted effect of over 55% in size
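Overnight-seeded V1b-HEK293 cells in 1% FBS got compound, then vasopressin (25 nM final, 5 min, 37C), then lysis buffer. AlphaScreen detection of phospho-ERK; activity normalized to basal and full-stimulation controls.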
Casp1 inh: qHTS Assay for Allosteric/Competitive Inhibitors of Caspase-1; P29466; Caspase-1 enzyme, Ac-WEHD-AFC fluorogenic rate; Potency, µM (top dose mostly 57.5 µM), without a hit: top-dose activity change, negative = inhibition, most hits filed as inhibitors; hit rate 0.03% among 75,000; AID 900, 2007;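 note: plate controls were vehicle for no effect and no substrate for full effect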
Target sequence (P29466 120-297 limits assumed): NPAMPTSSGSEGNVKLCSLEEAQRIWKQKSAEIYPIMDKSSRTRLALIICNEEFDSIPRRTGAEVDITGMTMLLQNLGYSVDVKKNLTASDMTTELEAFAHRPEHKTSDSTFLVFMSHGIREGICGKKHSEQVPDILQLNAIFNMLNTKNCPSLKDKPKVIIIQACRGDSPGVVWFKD
Target sequence (P29466 317-404 limits assumed): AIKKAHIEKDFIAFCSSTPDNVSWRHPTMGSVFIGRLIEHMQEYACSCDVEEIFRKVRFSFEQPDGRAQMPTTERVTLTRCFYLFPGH
The depositor's hits bear a star; [ ] = remark or other dose. In the library only some 4.5% were active in any assay of this set; here they are far more common. Unless noted, calls come from the whole dose curve; as a rule, active = well fitted curve in the direction sought with a large enough effect; inconclusive = small, poorly fitted or top-dose-only effect, or another doubt; inactive = no such curve, though single readings can be large; an effect the other way counts as inactive or inconclusive. Potency is the fitted concentration of half-maximal effect.

`Cc1ccc(C)c(-n2c(SCC(=O)Nc3nonc3C)nnc2-c2ccoc2C)c1` gave HEK293 cAMP cs 25.1µM*, TSHR ag inconclusive, Caspase-7 inhib -1.3%, GBA mod inactive, ERK AVP block -11.2% and Casp1 inh -0.4%.
Screening Cc1cnc(CNc2ccnc(-c3cccnc3)n2)cn1 returned HEK293 cAMP cs 29.4%, TSHR ag 3.1%, Caspase-7 inhib -2.1%, ERK AVP block inconclusive and Casp1 inh -0.4%.
Screening CC(=O)Oc1ccc(C(c2ccc(OC(C)=O)cc2)c2ccccn2)cc1 returned HEK293 cAMP cs 2.51µM*, TSHR ag inconclusive, Caspase-7 inhib 0.7%, ERK AVP block -7.8% and Casp1 inh -1.4%.
For COC(=O)c1c(NC(=O)Cc2cccs2)sc(C(=O)N2CCCCC2)c1C the results were HEK293 cAMP cs inconclusive, TSHR ag inconclusive, Caspase-7 inhib -1.1%, GBA mod >76.9, ERK AVP block inconclusive and Casp1 inh -5.0%.
COc1ccc2[nH]c(C(=O)c3ccccc3)cc2c1 was read as HEK293 cAMP cs 7.94µM*, TSHR ag inconclusive, Caspase-7 inhib -25.0%, ERK AVP block 4.2% and Casp1 inh -4.2%.
COc1ccc(Oc2ncc3nc(C)c(=O)n(Cc4ccc(F)cc4)c3n2)cc1 was read as HEK293 cAMP cs 15.8µM*, TSHR ag inconclusive, Caspase-7 inhib -4.4%, ERK AVP block -11.8% and Casp1 inh -13.5%.
For C[C@@]12CCC(=O)C=C1C=CC1C2CC[C@]2(C)C1CC[C@@]21CCC(=O)O1 (stereo not given in full) the results were Caspase-7 inhib -19.4%, ERK AVP block 11.6% and Casp1 inh -7.8%.
Screening O=C(Nc1ccc(Cl)cc1)N1CCN(c2ccc3nnc(-c4ccc(F)cc4)n3n2)CC1 returned HEK293 cAMP cs 25.1µM*, TSHR ag inconclusive, Caspase-7 inhib -4.7% and Casp1 inh -4.0%.
`Cc1cc(OCCNCCO)cc(C)c1Cl` gave HEK293 cAMP cs -10.1%, Caspase-7 inhib 0.0% and Casp1 inh 0.4%.
Screening N#CCSc1nc(Nc2ccc3c(c2)OCO3)c2ccccc2n1 returned HEK293 cAMP cs 2.3%, TSHR ag -10.4%, Caspase-7 inhib -20.7%, GBA mod inactive, ERK AVP block 31.6µM* and Casp1 inh inconclusive.
`O=C(c1cnccn1)N1CCC[C@@]2(CCN(c3ccncc3)C2)C1` gave HEK293 cAMP cs 10.1%, TSHR ag 3.3%, Caspase-7 inhib 0.3%, ERK AVP block -16.5% and Casp1 inh -12.1%.
For Cc1nc(N=Nc2cc(S(=O)(=O)O)ccc2S(=O)(=O)O)c(COP(=O)(O)O)c(C=O)c1O the results were HEK293 cAMP cs 4.6%, TSHR ag -7.0%, Caspase-7 inhib -26.7%, ERK AVP block 5.9% and Casp1 inh -12.8%.
For CCCCn1c(SCc2ccc(Cl)cc2)nc2c1c(=O)[nH]c(=O)n2C the results were HEK293 cAMP cs inconclusive, TSHR ag inconclusive, Caspase-7 inhib -2.5%, GBA mod >76.9, ERK AVP block 8.0% and Casp1 inh -0.4%.
`O=C(Nc1ccccc1N1CCCC1)c1cccnc1` gave HEK293 cAMP cs -0.4%, TSHR ag -10.2%, Caspase-7 inhib 2.1%, GBA mod >76.9, ERK AVP block -20.1% and Casp1 inh -0.3%.
COCCn1c(C)cc(C(=O)CSc2nc3ccccc3c(=O)[nH]2)c1C was read as HEK293 cAMP cs 0.5%, TSHR ag 14.8%[11.4 µM], Caspase-7 inhib -3.7%, GBA mod >76.9, ERK AVP block -6.3% and Casp1 inh -2.2%.
COc1ccc(OC)c(NC(=O)CCN2CCN(c3ccccc3F)CC2)c1 was read as HEK293 cAMP cs 11.9%[11.4 µM], TSHR ag 14.0%[11.4 µM], Caspase-7 inhib -1.6%, ERK AVP block -12.2% and Casp1 inh -3.0%.
For CC1CCCC(C)N1C(=O)Cn1c(SCC(=O)NCc2ccc3c(c2)OCO3)nc2ccccc21 (stereo not given) the results were HEK293 cAMP cs 15.8µM*, TSHR ag inconclusive, Caspase-7 inhib 5.2%, GBA mod >76.9, ERK AVP block -8.4% and Casp1 inh 1.5%.
Screening Oc1ccc(Nc2nc(N3CCCC3)c3ccccc3n2)cc1 returned HEK293 cAMP cs -52.9%, TSHR ag inconclusive, Caspase-7 inhib 4.4%, GBA mod 8.85*, ERK AVP block 31.6µM* and Casp1 inh -1.0%.
Screening CCOC(=O)c1[nH]c(C)c(C(=O)Nc2ccc3c(c2)OCCO3)c1C returned HEK293 cAMP cs 5.8%, TSHR ag 9.8%[11.4 µM], Caspase-7 inhib 0.3%, GBA mod >76.9, ERK AVP block -16.3% and Casp1 inh -0.3%.
`O=C(c1cnccn1)N1CCC[C@@]2(CCN(C(c3ccccc3)c3ccccc3)C2)C1` gave HEK293 cAMP cs inconclusive, TSHR ag inconclusive, Caspase-7 inhib 0.3%, ERK AVP block -4.4% and Casp1 inh -2.1%.
Screening CCCCOc1ccccc1NC(=O)Cn1c(-c2nonc2N)nc2ccccc21 returned HEK293 cAMP cs 6.31µM*, TSHR ag inconclusive, Caspase-7 inhib -0.1%, GBA mod >76.9, ERK AVP block 15.5% and Casp1 inh -0.9%.
`O=C1c2ccccc2C(=O)N1CCCCN(C(=O)c1ccco1)c1ccc(Cl)cc1` gave HEK293 cAMP cs 25.1µM*, TSHR ag inconclusive, Caspase-7 inhib -25.4%, ERK AVP block -1.7% and Casp1 inh -3.3%.
Screening c1ccc2c(CSCc3cccc4ccccc34)cccc2c1 returned HEK293 cAMP cs 8.4%[11.4 µM], TSHR ag 6.9%[11.4 µM], Caspase-7 inhib -1.0%[11.5 µM], ERK AVP block 0.8%[11.5 µM] and Casp1 inh -3.9%[11.5 µM].
For CCCn1c(=O)c2ccccc2n2c(SCCOc3ccccc3F)nnc12 the results were HEK293 cAMP cs inconclusive, TSHR ag inconclusive, Caspase-7 inhib 0.1%, GBA mod >76.9, ERK AVP block 9.9% and Casp1 inh -1.0%.
CCCCC(=O)Nc1ccc(N2CCN(C(=O)CC)CC2)cc1 was read as HEK293 cAMP cs 9.9%, TSHR ag 4.5%, Caspase-7 inhib -4.5%, GBA mod >76.9, ERK AVP block 25.1µM* and Casp1 inh -3.8%.
`O=C(Nc1ccccc1)c1ccc(Cc2nc3ccccc3[nH]2)cc1` gave HEK293 cAMP cs -10.9%, TSHR ag -5.3%, Caspase-7 inhib -0.9% and Casp1 inh -4.5%.

Bioassay records: PubChem BioAssay, National Center for Advancing Translational Sciences (NCATS)
